Screening data deposited in PubChem BioAssay by National Center for Advancing Translational Sciences (NCATS).
A selection: hits, their analogues and other compounds. The true share with any hit is near 3.3%.
VACV mCherry inh: qHTS for Stage-Specific Inhibitors of Vaccinia Orthopoxvirus: mCherry Reporter Primary qHTS; AID 720579, 2013; Vaccinia virus mCherry reporter infection, fluorescence; 310,000 tested, 0.63% active; Potency, µM (doses to about 36.5 µM), without a hit: at the top dose activity change, negative = inhibition, hits mostly inhibitors; calls by dose curve; tested in A549 cells; also: nearly all actives have a fitted effect of over 35% in size
HCV inhibitor: qHTS Assay for Inhibitors of Hepatitis C Virus (HCV). Huh7.5.1 HCVcc-Cre infection, luciferase reporter, 44 h. 340,000 tested, 3.4% active. Potency, µM (series often up to 41.8 µM), for inactives: at the top dose activity change, negative = inhibition, usual class: inhibitors. AID 651820, 2012; active = well fitted inhibition curve with a large enough effect; inconclusive = small, poorly fitted or top-dose-only effect, or another doubt; inactive = no such curve, though single readings can be large or run the other way
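Infectious HCV cell culture screen: compound-treated cells (1,000/well, pre-plated 4 h) are infected with HCVcc-Cre at roughly 0.5 moi and grown 44 h. Infection is quantified by luciferase signal after 15 min substrate incubation at room temperature.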
VACV Venus inh: qHTS for Stage-Specific Inhibitors of Vaccinia Orthopoxvirus: Venus Reporter Primary qHTS. Vaccinia virus Venus reporter expression, fluorescence. Potency, µM (titrated, usually from 36.5 µM), without a hit: at the top dose activity change, negative = inhibition, usual class: inhibitors. 330,000 tested, 0.46% active. AID 720580, 2013; calls by dose curve; tested in A549 cells; also: nearly all actives have a fitted effect of over 30% in size
An asterisk follows results filed as active; ! = a repeat was not active; [ ] = dose if it differs, or a comment. % is scaled to controls: 0 for no effect and ±100 for the full control effect; potency is read from the fitted curve at half-maximal effect.

COc1cccc(-c2ccc3nnc(SCC(=O)Nc4ccc(NC(C)=O)cc4)n3n2)c1 was read as VACV mCherry inh -15.0%, HCV inhibitor inconclusive and VACV Venus inh -9.2%.
`N#CC1(NC(=O)Cn2ncc(Cl)c(Cl)c2=O)CCCCC1` gave VACV mCherry inh inconclusive, HCV inhibitor 4.47µM* and VACV Venus inh inconclusive.
CCCCCCCCCn1c2c(c(=N)c3c1CCC3)CCC2 was read as VACV mCherry inh inconclusive, HCV inhibitor 0.891µM* and VACV Venus inh inconclusive.
OC(COc1ccccc1)CN1CCCCCC1 (stereo not drawn) was read as VACV mCherry inh -4.8%, HCV inhibitor -21.0% and VACV Venus inh -9.2%.
Screening CCN(Cc1ccccc1)C(=O)c1[nH]c2ccc(OC)cc2c1C returned VACV mCherry inh -13.8%, HCV inhibitor 1.6% and VACV Venus inh -19.5%.
C[C@H](CO)N1C[C@H](C)[C@@H](CN(C)S(=O)(=O)c2ccc(-c3ccccc3)cc2)OCc2cn(nn2)CCCC1=O was read as VACV mCherry inh -19.0% and VACV Venus inh 4.2%.
CCN(CC)CCNC(=O)c1[nH]c2ccc(OCc3ccccc3)cc2c1C was read as VACV mCherry inh inconclusive, HCV inhibitor 10µM* and VACV Venus inh inconclusive.
Screening O=C(CCS(=O)(=O)c1ccc(Br)cc1)N1CCN(Cc2ccccc2)CC1 returned HCV inhibitor 2.5% and VACV Venus inh inconclusive.
For COc1ccc(OCC(O)Cn2c(=N)n(CCN3CCCCC3)c3ccccc32)cc1 (stereo not drawn) the results were VACV mCherry inh -26.8%, HCV inhibitor inconclusive and VACV Venus inh -20.0%.
CC[n+]1ccccc1/C=C/c1ccc(N(C)C)cc1 was read as HCV inhibitor 4.47µM*.
Cc1ccc2c(c1)c(=O)c1ccccc1n2CCCC(=O)Nc1ccc(C)c(C)c1 was read as VACV mCherry inh inconclusive and VACV Venus inh -28.6%.
`CCOC(=O)C1=C(C)NC2=C(C(=O)CC(c3ccc(OC)c(OC)c3)C2)C1c1ccc(C)o1` (stereo not drawn) gave VACV mCherry inh -3.2%, HCV inhibitor 12.6µM* and VACV Venus inh -6.1%.
`Cc1ccc(S(=O)(=O)N2CCN(C(=O)C3CCN(C(=O)c4ccc(F)cc4)CC3)CC2)c(C)c1` gave VACV mCherry inh inactive, HCV inhibitor 11.2µM* and VACV Venus inh -25.6%.
`COc1cc(C(=O)Nc2nc3ccc(S(C)(=O)=O)cc3s2)cc(OC)c1C` gave VACV mCherry inh -3.8%, HCV inhibitor 3.55µM* and VACV Venus inh -24.0%.
`COc1ccc(OC)c(CCNC(=O)Cn2ccc3cc(S(=O)(=O)N4CCCCC4)ccc32)c1` gave VACV mCherry inh -20.7% and VACV Venus inh -22.6%.
CCc1ccc(CNCCc2ccc(F)cc2)cc1 was read as VACV mCherry inh -8.1%, HCV inhibitor inconclusive and VACV Venus inh -27.4%.
For COc1cccc2sc(N(CCN(C)C)C(=O)c3ccc(S(=O)(=O)N4CCCC4)cc3)nc12 the results were VACV mCherry inh -15.9%, HCV inhibitor 15.7% and VACV Venus inh -3.3%.
O=C(Cc1csc(N2CCOCC2)n1)N/N=C/c1ccc(Cl)cc1Cl was read as HCV inhibitor 11.2µM*.
For O=C(CN1C(=O)COc2ccccc21)NCCN1CCOCC1 the results were VACV mCherry inh 18.2%, HCV inhibitor 4.1% and VACV Venus inh 2.4%.
Screening CC(=O)OCC1=C(C(=O)O)N2C(=O)[C@@H](NC(=O)Cc3cccs3)[C@H]2SC1 returned VACV mCherry inh 1.9%, HCV inhibitor 0.562µM*! and VACV Venus inh -1.9%.
Screening CN([C@@H](Cc1ccc(OS(=O)(=O)c2cccc3cnccc23)cc1)C(=O)N1CCN(c2ccccc2)CC1)S(=O)(=O)c1cccc2cnccc12 returned VACV mCherry inh -4.0%, HCV inhibitor 2.82µM* and VACV Venus inh -10.7%.
O=C(N/N=C/c1cccc(O)c1)c1ccc(COc2cccc3cccnc23)cc1 was read as VACV mCherry inh inactive, HCV inhibitor inconclusive and VACV Venus inh -11.4%.
Screening O=S(=O)(c1ccccc1Cl)N1CCN(c2nc(-c3cccs3)nc3ccccc23)CC1 returned VACV mCherry inh -21.1% and VACV Venus inh -18.6%.
`COC(=O)C1OC2(OC1C(=O)OC)c1ccccc1-c1ccccc12` (stereo not drawn) gave HCV inhibitor 4.3% and VACV Venus inh 19.8%.
Screening O=C(Nc1ccc(OC(F)(F)F)cc1)C(NS(=O)(=O)c1cccc2nsnc12)c1ccccc1 (stereo not drawn) returned VACV mCherry inh -12.0% and VACV Venus inh -15.9%.
`Cc1ccc(C2c3c(-c4cc(C)ccc4O)n[nH]c3C(=O)N2Cc2ccco2)cc1` (stereo not drawn) gave VACV mCherry inh -12.5% and VACV Venus inh inconclusive.
Cc1c(C(=O)Nc2ccc(C(=O)Nc3ccccc3)cc2)cccc1[N+](=O)[O-] was read as VACV mCherry inh -7.1%, HCV inhibitor inconclusive and VACV Venus inh 3.6%.
CS(=O)(=O)c1ccc(-c2ccc3c(c2)CC(CNC(=O)C2(N4CCOCC4)CCCCC2)O3)cc1 (stereo not drawn) was read as VACV mCherry inh -14.5% and VACV Venus inh inconclusive.
For CCN(CC)c1ccc(/C=C/c2c(C)cnc3ccccc23)cc1 the results were VACV mCherry inh -6.1% and VACV Venus inh 6.7%.
Oc1[nH]c2ccc(Br)cc2c1N=NC(=S)N1CCOCC1 was read as HCV inhibitor 11.2µM*.
Screening CC1CCCCC1NC(=O)c1cccc(N2C(=O)C3C4C=CC(C4)C3C2=O)c1 (stereo not drawn) returned VACV mCherry inh -23.8%, HCV inhibitor inconclusive and VACV Venus inh -8.5%.
Screening Clc1cccc(Cl)c1CSc1cc2c(nn1)-c1ccccc1CC2 returned HCV inhibitor -16.8%.
COc1ccc(-c2nc(-c3ccc(NC(=O)c4ccc(Br)o4)cc3)no2)cc1OC was read as HCV inhibitor inconclusive and VACV Venus inh 31.6µM*.
COc1ccc(CN(C(=O)c2snc(C(N)=O)c2N)C(C)C(=O)NCc2ccc(F)cc2)cc1 (stereo not drawn) was read as VACV mCherry inh -13.6%, HCV inhibitor inconclusive and VACV Venus inh -18.5%.
Screening Cc1ccnc2c(O)cccc12 returned VACV mCherry inh -12.4% and VACV Venus inh 5.0%.
`CN(C)c1ccc(C(=O)N2CCCC(CCC(=O)N3CCN(c4ccccn4)CC3)C2)cc1` (stereo not drawn) gave VACV mCherry inh inactive, HCV inhibitor inconclusive and VACV Venus inh -11.9%.
COc1ccc(-c2noc(CCC(=O)N3CCN(c4ccc(F)cc4)CC3)n2)cc1 was read as VACV mCherry inh inactive, HCV inhibitor inconclusive and VACV Venus inh -17.6%.
Cc1ccc(-n2ncc(C(=O)NCc3ccccc3C)c2-n2cccc2)cc1 was read as VACV mCherry inh -14.1% and VACV Venus inh -16.2%.
For Cc1sc(NC(=O)c2ccc(Br)s2)c(C(N)=O)c1C the results were HCV inhibitor 11.2µM*.
